Source: PubChem
CF NFkB inh: cystic fibrosis NF-kB activation inhibition. 360,000 compounds, 0.86% hits. KKLEB NF-kB-GFP reporter, PAF-induced, GFP fluorescence overnight. inhibition, % at 5 µM. AID 588850;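 active = at least 50% inhibition at 5 µM, scaled per plate between neutral and stimulator controls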;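 note: PAF is a Pseudomonas aeruginosa culture filtrate used as stimulus; plate controls were PAF-stimulated DMSO wells for no effect and unstimulated DMSO wells for full effect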
HIF-2a block: HIF-2a inhibition | 786-0 RCC cells HIF-2a reporter, luciferase luminescence, overnight | AID 624352 | 360,000 compounds, 0.72% hits | inhibition, % at 18.8 µM;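 active = inhibition of the luminescence signal of 40% or more relative to plate controls, in a single-dose primary screen at 18.75 µM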
Peg3 promoter: inhibitors of Peg3 promoter; HeLa PEG-Prom luciferase reporter, luminescence, overnight; inhibition, % at 20 µM; 360,000 compounds, 1.7% hits; AID 588405;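 active = inhibition of at least 50% at 20 µM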
Shn3 3UTR inh: Schnurri-3 reporter inhibition in Clone20 osteoblasts | 360,000 compounds, 0.52% hits | Clone20 osteoblast Shn3 3'UTR firefly luciferase, 24 h | inhibition, % at 12.5 µM;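 active = mean inhibition of at least 75% with every replicate also reaching 75%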;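 note: 0% = median of neutral control wells and 100% = pilot-screen positive control compound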
TRPM1 prom inh: reduces MITF-dependent TRPM1 promoter luciferase signal; SK-MEL-5 TRPM1 promoter luciferase, 24 h; inhibition, % at 12.5 µM; 330,000 compounds, 0.83% hits;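 active = mean inhibition across replicates of 60% or more, whatever share of single replicates reaches that level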
KKLEB cytotox: CF airway cell cytotoxicity counter-screen; 360,000 compounds, 0.36% hits; AID 602141; activity change (cytotoxicity), % at 5 µM; KKLEB CF airway cells viability, ATPlite luminescence, overnight; hits give low values; cells stimulated with P. aeruginosa culture filtrate;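 active = corrected activity change at or below -50% at 5 µM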
* = called active by the depositor; · = not tested or not shown. Most compounds without a hit are left out; they make up all but 2.7% or so of the library.

SMILES	CF NFkB inh	HIF-2a block	Peg3 promoter	Shn3 3UTR inh	TRPM1 prom inh	KKLEB cytotox
CCN(C[C@H]1N[C@@](C)(C(=O)OC)[C@H]2C(=O)N(Cc3ccccc3)C(=O)[C@@H]12)C(=O)Nc1ccc(OC)cc1	7.4	-8.6	2.4	-3.8	-4.6	-5.8
Cc1nc([N+](=O)[O-])c(Sc2nc3ccccc3[nH]2)n1Cc1ccccc1	42.1	22.3	-4.4	24.7	46.1	-9.7
Cc1cc(NC(=O)/C=C/c2cccc(Cl)c2)n(-c2nc3ccccc3[nH]2)n1	54.0*	-71.0	7.0	-9.5	-16.5	-56.1*
CC(O)Cn1c(N2CCCC2)nc2c1c(=O)[nH]c(=O)n2C (configuration not stated)	5.5	13.4	15.0	-2.4	-6.4	2.3
N#C/C(=N\Nc1ccc(S(=O)(=O)N2CCc3ccccc32)cc1)C(N)=S	58.2*	31.8	43.2	20.4	16.6	-9.1
CCOC(=O)[C@]12CCC=C1N(Cc1ccc(Cl)cc1Cl)C(=O)[C@H](CC(=O)NCCCN1CCCC1=O)C2	·	0.3	·	·	·	·
COc1ccccc1CN(Cc1nc2ccccc2c(=O)[nH]1)S(=O)(=O)c1ccc2ccccc2c1	33.1	8.9	58.4*	20.7	41.9	-15.5
Cc1cccc(C)c1OCC(O)CN1CCC(CN2C(=O)c3cccc4cccc(c34)C2=O)CC1 (configuration not stated)	-10.6	29.1	54.5*	6.3	14.3	-13.4
Cc1ccc(NC(=O)c2cc(C)n(-c3ccccc3)c2C)cc1	-6.4	53.7*	49.6	51.4	50.2	-73.0*
COc1ccc(O)c(/C=N/NC(=S)Nc2cccc(S(=O)(=O)N(C)C)c2)c1	2.4	-73.4	17.6	90.0*	25.0	14.0
CCOCCCNc1ccc(N2C(=O)CCCC2=O)cc1[N+](=O)[O-]	-10.5	9.9	16.5	14.0	-0.9	4.4
CCOC(=O)/C=C/C(=O)Nc1ccc(Oc2ccccc2)cc1	-34.8	33.6	53.9*	2.2	6.9	-4.9
CC(CCc1ccccc1)NC(=O)c1ccc(C(=O)NC(C)CCc2ccccc2)cc1 (configuration not stated)	37.3	4.9	59.0*	52.7	74.1*	0.7
C=C1CCC[C@]2(C)C[C@H]3OC(=O)C(CNCC(OC)OC)[C@H]3CC12 (some centres not stated)	2.6	10.8	-32.2	-10.7	2.3	-13.6
Cc1cccc(C)c1-n1nnnc1C1c2ccccc2C(=O)N1CCOc1ccccc1 (configuration not stated)	·	-88.9	·	·	·	·
CC(=O)N1CCN(S(=O)(=O)c2cccc(C(=O)NNC(=O)COc3ccc(F)cc3)c2)CC1	6.3	0.5	8.4	2.5	-4.5	-24.3
C/C(=N\Nc1ccc(C(=O)c2c(C)cc3ccccn23)cc1[N+](=O)[O-])c1ccc(O)cc1	68.7*	11.7	25.9	57.0	23.5	-61.9*
Cc1sc2ncnc(N3CCC(C(=O)N(CC(C)C)c4nc5ccccc5s4)CC3)c2c1C	-14.8	-8.6	2.6	24.4	6.0	8.1
CC(=O)Nc1ccc(C(=O)Nc2nc(-c3ccccn3)cs2)cc1	15.7	-75.3	-27.0	-22.1	-10.7	-9.8
C=CCSC(=S)NC1CCS(=O)(=O)C1 (configuration not stated)	37.3	31.1	47.6	-22.2	68.7*	-6.7
CCN1CCN(CC(=O)N2N=C(c3cccs3)CC2c2ccc(OC)c(OC)c2)C(=O)C1=O (configuration not stated)	-7.2	9.6	25.8	-6.2	8.2	-3.3
CC(C)(C)OC(=O)NCc1ccc(NC(=O)c2nc[nH]c2C(=O)NCCNC(=O)c2[nH]cnc2C(=O)Nc2ccc(CNC(=O)OC(C)(C)C)cc2)cc1	72.3*	7.5	83.8*	-15.2	1.6	-32.5
COc1ccc(NC(=O)CSc2ccccc2)c(OC)c1	4.9	-198.1	-228.9	-14.5	-41.2	-1.1
O=[N+]([O-])c1ccc(Cl)cc1C=NNc1ccccn1	-24.6	-8.9	-6.6	-13.5	7.9	3.4
CCCCCCCCCCCCCCC[C@@H](O)[C@@H](N)CO	0.2	16.2	51.5*	-7.6	28.9	-22.7
SMILES	CF NFkB inh	HIF-2a block	Peg3 promoter	Shn3 3UTR inh	TRPM1 prom inh	KKLEB cytotox
CN(C)c1ncc(C2=C(Cl)C(=O)C(N3CCCC3)=C(Cl)C2=O)s1	0.1	3.7	57.1*	-1.6	59.7	2.3
COc1ccc(NC(=O)CCCn2cnc3ccccc3c2=O)c(OC)c1	-5.7	10.7	8.1	3.6	6.4	0.5
Cc1ccc(-n2cc(CNCCCn3cccn3)c(-c3cccc(C)c3)n2)cc1	17.4	-31.7	85.0*	15.5	78.9*	-27.1
CSCCC(NC(=O)COc1ccccc1)C(=O)N1CCN(c2ccccc2O)CC1 (configuration not stated)	10.1	17.2	21.4	3.3	1.0	-8.2
O=C(c1cc(-c2cccs2)on1)N1CCN(C(c2ccccc2)c2ccccc2)CC1	6.8	28.4	6.7	43.5	67.8*	-6.5
O=C(CSc1ccccn1)Nc1nc2ccccc2s1	-18.3	-178.2	-160.7	-14.3	-38.7	4.8
CC[N+](CC)(CC)CCOc1ccc(/C=C/c2ccccc2)cc1	52.8*	4.1	10.4	12.2	13.9	-12.0
Cc1cccc(-c2noc(-c3ccc4c(c3)OCO4)n2)c1	-11.3	-98.3	-152.3	-4.7	-19.0	-18.4
CCOc1ccccc1NC(=O)C(CC)Sc1nc2ccncc2[nH]1 (configuration not stated)	-11.6	9.7	15.8	14.9	12.6	6.3
COc1ccccc1N(CC(O)CN1C(C)CCCC1C)S(=O)(=O)c1ccccc1 (configuration not stated)	12.5	7.0	-7.9	1.3	1.6	-0.1
C=CCCc1ccc(C#N)c(SCc2c(C(=O)OCC)c3cc(OC(C)=O)c(Br)cc3n2C)n1	5.6	6.1	27.4	89.4*	24.7	4.8
CCCC(=O)OCCNc1cc(SCCC(=O)OC)c2nonc2c1[N+](=O)[O-]	22.2	22.8	24.8	7.7	5.7	-2.1
O=C(O)c1ccc(N/N=C/c2ccncc2)cc1	-1.6	-32.8	-10.5	-3.9	8.0	3.9
COc1ccc(C[C@H]2CN3C(=NC[C@@H]3Cc3ccccc3)N2CCNC(=O)CCC2CCCCC2)cc1	20.6	5.1	98.8*	84.0	97.8*	2.3
CN(CC(=O)NC1CCCCCC1)S(=O)(=O)c1ccc(F)cc1	15.5	-4.2	-3.9	-4.3	-10.3	-8.8
O=C(CSCC(=O)Nc1ccccc1)N/N=C/c1c(O)ccc2ccccc12	26.7	5.4	52.0*	93.4*	69.1*	-14.9
CCCCNc1c(-c2ccc(SC(C)CC)c(OC)c2)nc2ccc(C)cn12 (configuration not stated)	-12.7	-155.4	93.2*	18.3	-13.2	-3.7
CCN(CC)S(=O)(=O)c1ccc(-c2nnc(SCC(=O)N3CCc4ccccc43)o2)cc1	1.3	-8.5	52.2*	41.1	24.2	-13.9
CN(C)Cc1ccc(-c2nc3cccc4c3n2CCNC4=O)cc1	14.5	-4.8	57.6*	-34.2	12.1	5.4
S=C(NNc1ccnc2cc(Cl)ccc12)Nc1ccc(Cl)cc1Cl	-34.1	-20.5	52.3*	87.9*	64.5*	11.9
NC(=O)CC(NC(=O)c1ccccc1)c1ccc(N2CCC(Cc3ccccc3)CC2)c([N+](=O)[O-])c1 (configuration not stated)	14.8	12.7	3.2	91.4*	13.8	-6.5
